From PubChem BioAssay AID1117293 (Broad Institute, 2014) come the findings set out here.

Results with a measured potency or affinity are listed apart. Records with an inconclusive call do not appear. Values without a mark were called inactive. Activity calls are given as the source filed them.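 Rule for the calls: active = cytotoxic in every repeat run, with fitted half-maximal concentration at most twice the top tested dose; inconclusive = runs disagree, or flat partial drop, or poor curve fit; inactive = inactive in every run.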

A short description of this experiment: HEK293T cell cytotoxicity, dose response, cytotoxicity control, CellTiter-Glo luminescence, dry powder, set 20 (AID 1117293). As to conditions: HEK293T viability, CellTiter-Glo ATP luminescence, 72 h; series mostly up to 26 µM; activity change, negative = cytotoxicity: at the top concentration. In general terms: In ATP-based viability assays light output follows the ATP content of the culture.
Regarding `CC(=O)N1CCN(C(=O)C2(NC(=O)Nc3cccc(C(F)(F)F)c3)CCCCC2)CC1`, the “activity change, negative = cytotoxicity” value is -5.58%.
Turning to `CC(=O)N1CCN(C(=O)C2(NC(=O)Nc3cccc(F)c3)CCCCC2)CC1`, the “activity change, negative = cytotoxicity” value is -6.5%.
Regarding `COc1ccc(C(=O)O)cc1S(=O)(=O)Nc1cc(C(F)(F)F)ccc1N1CCOCC1`, the “activity change, negative = cytotoxicity” value is -19.9%.
For `O=[N+]([O-])c1cccc(S(=O)(=O)Nc2cc(C(F)(F)F)ccc2N2CCCCC2)c1`, the “activity change, negative = cytotoxicity” value was -23.7%.
The same measure, in the same setting: the value for `O=S(=O)(Nc1cc(C(F)(F)F)ccc1N1CCCCC1)c1ccccc1` was -6.45%; that for `Cc1ccc(NC(=O)NC2(C(=O)N3CCN(c4ccccc4)CC3)CCCCC2)cc1` was 3.02%; that for `COc1ccc(S(=O)(=O)Nc2cc(C(F)(F)F)ccc2N2CCCCC2)cc1` was -15.2%.
Consider `Cn1cnc(S(=O)(=O)Nc2cc(C(F)(F)F)ccc2N2CCCCC2)c1`, for which the “activity change, negative = cytotoxicity” value was 4.84%.
With `O=C(Nc1cc(C(F)(F)F)ccc1N1CCCCC1)c1ccc(S(=O)(=O)O)cc1`, the “activity change, negative = cytotoxicity” value was 8.17%.
With `CC(=O)N1CCN(C(=O)C2(NC(=O)Nc3ccccc3)CCCC2)CC1`, the “activity change, negative = cytotoxicity” value was 4.55%.
As for `COc1ccc(C(=O)O)cc1S(=O)(=O)Nc1cc(C(F)(F)F)ccc1N1CCN(C(C)=O)CC1`, the “activity change, negative = cytotoxicity” value is -2.37%.
Same read-out and setting: in the case of `COc1ccc(C(=O)O)cc1S(=O)(=O)Nc1cccc(N2CCCCC2)c1C(F)(F)F` it was 10.9%.
Regarding `CC(=O)N1CCN(C(=O)C2(NC(=O)Nc3ccccc3F)CCCCC2)CC1`, the call was inactive.
For the compound `Cc1ccc(NC(=O)NC2(C(=O)N3CCNCC3)CCCCC2)cc1`, the “activity change, negative = cytotoxicity” value is 0.421%.
For `Cc1ccccc1S(=O)(=O)Nc1cc(C(F)(F)F)ccc1N1CCCCC1`, the “activity change, negative = cytotoxicity” value is -7.06%.
Still for that read-out and setting: the value for `COc1ccc(C(=O)O)cc1S(=O)(=O)Nc1cc(C(F)(F)F)ccc1N(C)C` was -19.4%; that for `COc1ccc(C(=O)Nc2cc(F)ccc2N2CCCCC2)cc1S(=O)(=O)O` was -5.87%; that for `COc1ccc(C(=O)Nc2cccc(C(F)(F)F)c2)cc1S(=O)(=O)O` was -16.2%.
Same read-out and setting: in the case of `O=S(=O)(Nc1cc(C(F)(F)F)ccc1N1CCCCC1)c1ccc(Br)cc1` it was -7.61%.
Same read-out and setting: in the case of `O=S(=O)(Nc1cc(C(F)(F)F)ccc1N1CCCCC1)c1ccc(Cl)cc1` it was -21.7%; in that of `COc1ccc(C(=O)Nc2ccccc2N2CCCCC2)cc1S(=O)(=O)O`, -2.25%; in that of `COc1cccc(NC(=O)NC2(C(=O)N3CCN(C(C)=O)CC3)CCCCC2)c1`, 2.63%.
As to `CC(=O)N1CCN(C(=O)C2(NC(=O)NCCc3ccccc3)CCCCC2)CC1`, the “activity change, negative = cytotoxicity” value is -9.03%.
On the same count and under the same terms, in the case of `CC(=O)N1CCN(C(=O)CNC(=O)Nc2ccc(C)cc2)CC1` it was -21.5%.
